# Screening data: PubChem, The Scripps Research Institute Molecular Screening Center
# A selection: hits, their analogues and other compounds. The true share with any hit is near 2%.
# CHRM4 antagonist: human M4 muscarinic receptor antagonists, primary screen, CHO cells, Fluo-8 calcium fluorescence. Muscarinic acetylcholine receptor M4 (Homo sapiens), P08173. 360,000 tested, 0.73% active. AID 624125, 2012. CHO-hM4 cells, ACh EC80. inhibition, % at 3 µM;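 active means inhibition above its plate's cutoff, the mean inhibition of sample wells plus 3 SD, cut at about 27% in these data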;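 further: 0% = acetylcholine EC80 with DMSO and 100% = DMSO without agonist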
# Target sequence (P08173 whole entry, looked up): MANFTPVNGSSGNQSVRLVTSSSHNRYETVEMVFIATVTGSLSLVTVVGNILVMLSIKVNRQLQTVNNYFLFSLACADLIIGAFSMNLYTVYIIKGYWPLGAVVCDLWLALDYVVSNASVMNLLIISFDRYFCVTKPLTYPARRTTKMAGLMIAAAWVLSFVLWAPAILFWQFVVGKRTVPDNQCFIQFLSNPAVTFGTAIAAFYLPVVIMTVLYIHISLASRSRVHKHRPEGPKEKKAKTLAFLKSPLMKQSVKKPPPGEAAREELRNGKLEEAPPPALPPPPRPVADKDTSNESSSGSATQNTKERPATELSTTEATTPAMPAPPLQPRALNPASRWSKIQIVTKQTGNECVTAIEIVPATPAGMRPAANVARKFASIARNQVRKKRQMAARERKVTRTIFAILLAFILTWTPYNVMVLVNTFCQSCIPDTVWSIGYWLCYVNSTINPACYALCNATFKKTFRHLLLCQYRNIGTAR
# M1 PAM parental: nonselective calcium activators in parental CHO-K1 cells, primary screen, counter-screen for M1 PAM project, cell-based, Fluo-8 calcium fluorescence, full deck, 1536-well | 360,000 tested, 0.02% active | activation, % at 3 µM | ATP EC20; 0% at ATP EC20, 100% at ATP max | AID 602247, 2012;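 active means activation above the run cutoff, the mean activation of all test compounds plus 3 SD, cut at about 40% in these data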;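 further: peak over basal fluorescence ratio in a 140 s read after ATP addition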
# M4 ag: human M4 muscarinic receptor agonists, primary screen, CHO-K1 cells, Fluo-8 calcium fluorescence. Muscarinic acetylcholine receptor M4 (Homo sapiens), P08173. CHO-K1 hM4/Gqi5; vehicle 0%, full acetylcholine response 100%. activation, % at 3 µM. 360,000 tested, 0.14% active;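 active means activation above the run mean over all test wells plus 3 SD, cut at about 32% in these data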;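 further: peak over basal fluorescence ratio per well then scaled between controls; 0% = DMSO wells and 100% = acetylcholine at EC100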
# CHRM4 PAM: human M4 muscarinic receptor positive allosteric modulators, primary screen, CHO-K1 cells, Fluo-8 calcium fluorescence | activation, % at 3 µM | 360,000 tested, 0.4% active | CHO-K1 hM4/Gqi5, ACh EC20; 0% = ACh EC20, 100% = maximal ACh | Muscarinic acetylcholine receptor M4 (Homo sapiens), P08173;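 active means activation above its plate's cutoff, the mean activation of sample wells plus 3 SD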
# M1 ag parental: counter-screen for M1 agonists: effect in parental CHO-K1 cells | activation, % at 3 µM | AID 602248, 2012 | Fluo-8 calcium fluorescence; scaled to maximal ATP response, vehicle zero | 360,000 tested, 0.48% active; in the data active means activation above about 15%;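 further: untransfected CHO-K1 host cells lacking M1 receptor as counterscreen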
# CHO-K1 Ca antag: counter-screen for M1 antagonists: effect in parental CHO-K1 cells; ATP-induced calcium, Fluo-8 fluorescence; inhibition, % at 3 µM; 360,000 tested, 0.6% active; AID 602250;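 active means inhibition above a per-plate cutoff, the plate's mean sample inhibition plus 3 SD, cut at about 24% in these data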;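 further: 0% = DMSO plus EC80 ATP and 100% = DMSO alone without ATP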
# An asterisk follows results filed as active; ! = not active in a repeat.
SMILES,CHRM4 antagonist,M1 PAM parental,M4 ag,CHRM4 PAM,M1 ag parental,CHO-K1 Ca antag
COc1ccc(C)cc1Nc1n[n+](-c2ccccc2)c(-c2cc(OC)c(OC)cc2Br)s1,-13.7,4.2,1.1,9.8,-0.2,-15.5
COc1ccc(S(=O)(=O)N(CC(=O)NCC2CCCO2)c2ccc(F)cc2)cc1OC (centres undefined),15.4,-6.4,3.3,-5.7,0.8,25.8*
COC(=O)c1ccccc1NC(=O)CSc1nc(N)cc(N)n1,-3.7,0.8,-0.3,5.0,0.0,26.2*
CC(C)Cn1c(-c2ccccc2F)n[nH]c1=S,8.2,-4.5,0.6,18.3,0.2,-12.6
Cc1ccsc1C(=O)OCC(=O)NCc1ccccc1,3.6,-0.7,0.2,-1.4,-0.6,-2.5
Cc1cnc(NC(=O)c2cncc(Br)c2)s1,-4.9,25.5,1.3,20.3*,0.1,-3.7
CCOC(=O)[C@H]1[C@H]2COc3ccccc3[C@@H]2N2C(=O)c3cc(OC)c(OC)cc3NC(=O)[C@@]12C,35.1*,-3.2,1.4,-3.3,0.9,-15.7
CC(=O)c1cccc(-c2ccnc3c2CC(C(=O)Nc2ccc4c(c2)OCO4)O3)c1 (centres undefined),-5.2,11.4,7.8,-2.2,4.7,-1.7
COc1ccc2nc(C)cc(SCC(=O)NNC(=O)COc3ccccc3)c2c1,-4.5,4.1,1.5,0.5,0.3,3.1
COc1cccc(NC(=O)Cn2nc(Cc3cccnc3)c3ccccc3c2=O)c1,58.7*,18.9,0.1,-13.1,0.5,-1.2
CCOc1ccccc1NC(=O)CCN1CCN(S(=O)(=O)c2ccc(Br)cc2)CC1,2.7,12.8,6.0,15.7*,-0.5,3.8
C=CCNC(=O)COC(=O)c1cc(S(=O)(=O)N2CCCCC2)ccc1Cl,-6.0,1.6,1.6,-6.2,0.1,5.3
O=C1Nc2ccc(Cl)cc2C(=O)C1(F)c1ccccc1 (centres undefined),5.5,15.0,1.2,-4.0,17.2*,1.2
Cc1cccc(C)c1NC(=O)CN(C)C(=O)c1ccccc1Sc1ccccc1C#N,-3.8,17.3,4.1,3.2,3.3,7.6
COc1ccc(-n2nc3c(c2NC(=O)c2ccc(Br)o2)CS(=O)(=O)C3)cc1,6.0,18.9,4.0,24.2*,2.4,-6.5
O=C(O)CN(c1ccccn1)S(=O)(=O)c1ccccc1,-3.9,5.2,0.0,2.8,-0.4,-2.2
CN(C)S(=O)(=O)c1cccc(-c2nn(-c3ccccc3)cc2/C=C(\C#N)c2nc3ccccc3[nH]2)c1,-11.2,-10.6,0.6,5.0,0.1,24.3*
COc1cc(/C=N/NC(=O)c2ccccn2)ccc1OC(=O)c1ccc(Br)cc1,1.9,-0.9,2.6,0.9,2.1,-17.0
CCN(CC)CCOC(=O)C1(c2ccccc2)CCOCC1,1.8,-6.6,0.0,-0.4,0.0,9.8
CCOc1cc(C(=O)NN2CCOCC2)cc(OCC)c1OCC,-2.1,1.6,0.7,4.1,0.2,-6.7
COc1cc(/C=N/N2C(=O)CSC2=S)cc(Br)c1O,8.5,-3.4,69.4*,-30.4,48.4*,19.3
COc1ccc(S(=O)(=O)N2CCN(C(=O)c3ccccc3Cc3ccccc3)CC2)cc1OC,0.4,2.5,0.4,-1.8,0.0,-9.4
CN1CCCC(CC2c3ccccc3Sc3ccccc32)C1 (centres undefined),99.3*,9.3,11.3,-18.4,2.0,1.4
CC(C)(C)OC(=O)CNC(=O)c1[nH]cnc1C(=O)NCCCCCN,7.2,2.5,0.0,-2.4,0.3,-6.4
O=C(Nc1cccc(Cl)c1)Nc1csc([N+](=O)[O-])c1,19.3,-5.5,15.3,5.7,15.8*,20.2
SMILES,CHRM4 antagonist,M1 PAM parental,M4 ag,CHRM4 PAM,M1 ag parental,CHO-K1 Ca antag
CC1CCCCC1NC(=O)c1c(O)nc2ccccn2c1=O (centres undefined),-4.9,-9.5,-0.6,-1.3,0.0,-1.9
COC(=O)CSc1nnc(-c2ccccn2)n1N,-2.6,14.8,0.2,-1.3,0.3,-13.0
O=C(O)Cc1cn(Cc2cccc(Cl)c2)c2ccccc12,-2.3,0.6,2.7,25.9*,-0.2,3.1
O=C(Nc1nc2ccccc2s1)C1CCN(S(=O)(=O)c2cc([N+](=O)[O-])ccc2Cl)CC1,32.6*,-19.7,17.4,-33.9,8.8,40.3*
Cc1ccc2cccc(OCC(=O)N3CC(C)CC(C)C3)c2n1 (centres undefined),-1.0,2.3,4.5,6.4,0.4,-0.1
O=C(Cc1ccccc1)NN=Cc1ccccc1,-7.2,-0.2,0.8,9.3,0.2,3.3
CCOC(=O)c1ccccc1NC(=O)CN(c1ccccc1C)S(C)(=O)=O,7.3,-5.5,-1.5,20.3,-0.1,30.1*
NC(=O)C(CCCCN1CCCCC1)(c1ccccc1)c1ccccc1,36.6*,8.5,0.2,-9.4,0.5,-9.9
COc1nc(NCCO)nc(Nc2ccc([N+](=O)[O-])cc2)n1,-1.9,11.3,1.9,24.5*,0.2,-5.4
Cc1cc(/C=N/NC(N)=S)c(C)n1-c1ccc(Cl)cc1,-2.4,4.8,3.6,2.1,17.9*,3.8
Cc1ccc(Nc2nc3nonc3[nH]c2=O)cc1Cl,-17.5,-13.4,4.2,9.1,0.5,29.6*
CCOC(=O)c1sc(NC(=O)c2cccs2)cc1C,1.3,6.7,1.2,6.8,4.0,11.8
CCn1c(SCC(=O)c2ccc(NS(=O)(=O)c3ccccc3)cc2)nnc1-c1cccs1,-20.5,-5.3,2.2,6.0,-0.1,23.7*
CN(Cc1ccccc1)C(=O)CN1C(=O)COc2ccc(S(=O)(=O)N3CCCC3)cc21,2.4,14.2,2.3,3.5,0.5,-13.3
CC(NC(=O)c1ccccc1NC(=O)CN1CCc2ccccc2C1)c1ccccc1 (centres undefined),11.2,40.3*,15.0,-5.0,7.1,-13.2
CNCC/C=C1/c2ccccc2CSc2ccccc21,42.8*,17.0,6.8,-19.8,4.7,-1.0
OCCC1CN(Cc2ccc3nsnc3c2)CCN1CCc1ccccc1 (centres undefined),-3.3,29.1,2.5,-4.6,0.3,-11.6
CCN1/C(=C/C(C)=C/c2sc3ccccc3[n+]2CC)Sc2ccccc21,34.5*,-8.0,9.2,-17.5,19.9*!,34.3*
CC1(CCc2ccc3c(c2)OCO3)NC(=O)c2ccccc2N1 (centres undefined),1.4,21.9,1.4,-4.0,0.6,-7.3
CC(C)N(Cc1ccccc1)C(=O)CN1C(=O)COc2ccc(S(=O)(=O)N3CCCCCC3)cc21,-2.4,38.0,12.0,-7.3,16.1*,-30.0
